# From article PMC4336329 (PLoS ONE, 2015)
# Among all 310,000 compounds or so, about 14,000 (4.5%) showed an effect of 50% or more. Effects have a minus sign here. For the sample, strong results were picked, then their nearest neighbours and some compounds at random.
# Biological target: human ether-à-go-go-related gene (hERG) potassium channel (human, UniProt Q12809)
# Test: primary screen, population patch clamp on CHO cells stably expressing hERG; higher = less effect of the substance
# 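Further: peak tail current of the secondary pulse compared with the same well before compound.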
# Chain of human ether-à-go-go-related gene (hERG) potassium channel (Q12809 whole entry, looked up): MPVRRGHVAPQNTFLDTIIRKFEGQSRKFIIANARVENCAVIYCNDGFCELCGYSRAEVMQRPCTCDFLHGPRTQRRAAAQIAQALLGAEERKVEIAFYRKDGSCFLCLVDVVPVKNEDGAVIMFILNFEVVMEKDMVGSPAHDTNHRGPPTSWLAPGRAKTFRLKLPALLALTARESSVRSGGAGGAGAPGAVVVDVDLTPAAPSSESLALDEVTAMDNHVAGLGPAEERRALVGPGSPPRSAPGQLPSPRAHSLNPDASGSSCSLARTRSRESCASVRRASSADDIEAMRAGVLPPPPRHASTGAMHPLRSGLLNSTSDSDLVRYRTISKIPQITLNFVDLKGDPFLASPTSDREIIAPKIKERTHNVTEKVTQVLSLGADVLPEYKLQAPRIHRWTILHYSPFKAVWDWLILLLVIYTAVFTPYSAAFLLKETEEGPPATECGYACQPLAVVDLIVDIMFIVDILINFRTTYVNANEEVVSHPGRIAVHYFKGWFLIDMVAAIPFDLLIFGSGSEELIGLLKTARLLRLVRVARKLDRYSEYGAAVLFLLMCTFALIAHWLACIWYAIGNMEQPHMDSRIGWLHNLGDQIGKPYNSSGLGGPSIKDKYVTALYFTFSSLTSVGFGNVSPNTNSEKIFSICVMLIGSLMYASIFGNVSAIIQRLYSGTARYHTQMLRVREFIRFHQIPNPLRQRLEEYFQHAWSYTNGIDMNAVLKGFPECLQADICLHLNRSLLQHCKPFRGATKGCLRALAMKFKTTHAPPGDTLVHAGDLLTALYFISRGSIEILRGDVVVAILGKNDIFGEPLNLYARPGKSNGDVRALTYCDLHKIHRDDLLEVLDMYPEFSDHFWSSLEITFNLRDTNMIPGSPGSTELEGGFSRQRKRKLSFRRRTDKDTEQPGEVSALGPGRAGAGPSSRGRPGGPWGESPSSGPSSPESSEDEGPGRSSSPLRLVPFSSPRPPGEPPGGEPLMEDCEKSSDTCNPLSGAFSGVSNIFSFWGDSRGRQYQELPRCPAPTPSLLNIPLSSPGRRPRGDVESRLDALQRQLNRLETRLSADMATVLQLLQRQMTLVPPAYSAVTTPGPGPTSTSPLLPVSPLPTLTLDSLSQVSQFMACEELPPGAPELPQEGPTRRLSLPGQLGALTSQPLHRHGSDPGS
row,SMILES,"hERG current change (%, negative = inhibition) at 10uM [%]"
1,COc1cccc2sc(=NC(=O)CS(=O)(=O)c3ccc(F)cc3)n(C)c12,-0.213
2,CC(=O)OC1CC(c2cc(C(C)(C)C)c(O)c(C(C)(C)C)c2)=NO1 (centres unmarked),0.755
3,Cc1ccc(C(=O)N2CCN(c3ccc(F)cc3)CC2)cc1S(=O)(=O)N1CCCCC1,-54
4,CCOC(=O)Cc1nc2cc(Cl)ccc2o1,10.7
5,O=C(NCc1ccccc1)C1CCCN(S(=O)(=O)c2cccc3nonc23)C1 (centres unmarked),9.65
6,O=C(Cc1ccc(Br)cc1)N1CCN(c2ccc(F)cc2)CC1,-49.9
7,CCN1CCN(C(=O)Cc2ccccc2OC)CC1,13.3
8,Cc1ccc(CN2CCN(Cc3cnn(-c4ccc(F)cc4)c3)CC2CCO)o1 (centres unmarked),-56.1
9,CN1CCN(CC(=O)Nc2ccc(OCc3ccccc3)cc2)CC1.Cl,-9.11
10,CCOC(=O)N1CCC(NC(=O)CC(NS(=O)(=O)c2ccc(Cl)cc2)c2ccco2)CC1 (centres unmarked),-53
11,COc1cc(OC)c(OC)cc1CNCCc1ccc2c(c1)OCO2.O=C(O)C(=O)O,-8.77
12,CCOC(=O)c1c(-c2ccc(OC)cc2)oc2ccc(O)cc12,13.1
13,CC(=O)C1=C(O)C(=O)N(c2ccc(Br)cn2)C1c1ccccc1[N+](=O)[O-] (centres unmarked),20.2
14,Nc1cc(C(=O)OCC(=O)c2ccc(CC(=O)N3CCOCC3)s2)ccc1Cl,-27.8
15,O=C(NCCN1C(=O)S/C(=C\c2ccc(Cl)c(Cl)c2)C1=O)C1COc2ccccc2O1 (centres unmarked),-9.28
16,COc1cc(C(=S)N2CCCC2)ccc1OCC(N)=O,17.8
17,CC(C)(CO)Nc1ccc([N+](=O)[O-])cc1[N+](=O)[O-],-8.26
18,O=C1CC(=C(c2ccccc2)c2ccccc2)C(=O)N1CCCCN1CCN(c2ccccc2)CC1,-63.3
19,CCN(Cc1nc2ccccc2c(=O)[nH]1)Cc1nc2cc(OC)c(OC)cc2c(=O)[nH]1,14.9
20,CC1CC(C)CN(CCCn2c(=S)[nH]c3ccccc3c2=O)C1 (centres unmarked),-53
21,CN(C(=O)c1ccc(OC2CCN(Cc3ccccn3)CC2)cc1)C1CCCCC1,-9.82
22,CCOc1ccccc1C1CC(=O)Nc2c1c(=O)n(C)c(=O)n2C (centres unmarked),7.34
23,COc1cc(O)c(C(CCN2CCCC(C)C2)c2ccc(N(C)C)cc2)c(OC)c1 (centres unmarked),-29.5

row,SMILES,"hERG current change (%, negative = inhibition) at 10uM [%]"
1,CCn1cc(S(=O)(=O)Nc2nc3ccc(OC)cc3s2)cn1,19.7
2,Clc1ccc(OCCn2ccnc2)c(Cl)c1,-18.9
3,Nc1n[nH]c(N)c1N=Nc1ccc(Cl)cc1Cl,19.1
4,CC(NC(=O)Cc1cccs1)c1ccccc1 (centres unmarked),24.5
5,COc1ccc(C(=O)N2CCC(C(=O)Nc3ccc4c(c3)OCO4)CC2)cc1,-79.9
6,COc1ccc(NC(=O)c2cccc(OC(F)F)c2)cc1Cl,-22.2
7,COc1ccc(C[C@H]2CN3C(=NC[C@@H]3Cc3ccc(O)cc3)N2CCNC(=O)c2ccc(C)c(Br)c2)cc1,-74.3
8,Cc1cccc(Oc2nc(CN3CCOCC3)nc3sc4c(c23)CCCC4)c1,-29.7
9,COc1ccc(Cl)cc1NC(=S)NC(=O)c1ccco1,-31.5
10,CC(C)Oc1ccc(C(=O)Nc2ccc(N3CCCCC3)cc2)cc1,-2.32
11,Cl.N=c1sccn1CC(=O)N1CCc2ccccc21,-8.84
12,Cc1nn(S(=O)(=O)c2ccc(Cl)cc2)c(C)c1S(=O)(=O)N1CCOCC1,20.9
13,Cc1cc(NC(=O)CSc2nc3ccccc3c(=O)n2CCCC(=O)NCc2ccccc2)n[nH]1,-8.72
14,CCOC(=O)C1(CCOc2ccccc2)CCN(Cc2ccc(C)o2)CC1,-75
15,CCOC(=O)N1CCN(C(=O)/C(=C/c2ccc(OC)cc2)NC(=O)c2ccccc2)CC1,-68.4
16,c1ccc(C[C@H]2CN=C(Nc3ccccc3)N2CC2CCC2)cc1,-63
17,CCS(=O)(=O)c1nc(S(=O)(=O)c2ccc(C)cc2)c(NCCCN2CCCC2=O)s1,-11.3
18,c1ccc2oc(-c3[nH]ncc3CN3CCC(N4CCSCC4)CC3)cc2c1,-61.9
19,CC(=O)Nc1cccc(NC(=O)CSc2ccc(-c3cccnc3)nn2)c1,7.43
20,Cc1cc(Nc2ccc3c(c2)OCCO3)c2ccccc2n1.Cl,-56.1
21,COc1ccc(NC(=O)CSc2nnc(NC(=O)C3CCC3)s2)c(OC)c1,12.6
22,O=C(NNC(=S)NC(=O)C12CC3CC(CC(C3)C1)C2)c1ccncc1,19.8
23,NC(=O)C1CCN(C(=O)CCCCCn2c(=O)[nH]c3ccsc3c2=O)CC1,0.397

row,SMILES,"hERG current change (%, negative = inhibition) at 10uM [%]"
1,Cn1c(=O)cc(OCCCC(=O)NCc2ccc(F)cc2Cl)c2ccccc21,-15.1
2,COc1ccc(N2CCN(CC(=O)Nc3ccccc3SC)CC2)cc1,-5.77
3,O=C(CCCN1C(=O)/C(=C/c2ccccc2Cl)SC1=S)NNC(=O)c1ccncc1,2.34
4,C=CCn1c(-c2cccnc2Cl)nc2ccccc21,8.48
5,COc1ccc2cc(C3=CC(=O)C[C@H](c4ccc5c(c4)OCO5)C3)ccc2c1,17.3
6,O=S(=O)(NCc1ccc(Cl)cc1)NCc1ccc(Cl)cc1,12.7
7,COc1ccc(C(=O)N2CCN(C(=O)Cc3ccccc3)CC2)cc1OC,5.3
8,CC(C)(C)C(=O)OCc1nc(-c2ccc(Cl)cc2)cs1,7.41
9,Cc1nc(CC(=O)NNS(=O)(=O)c2ccc(F)c(Cl)c2)cs1,20
10,Fc1ccc2[nH]c3c(NCc4ccccc4)ncnc3c2c1,10.5
11,Cl.N/C(=N\O)C1COc2ccccc2O1 (centres unmarked),16.4
12,Cc1ccc2nc(N(CCN(C)C)C(=O)C3=COCCO3)sc2c1.Cl,-44.1
13,COc1cc2c(cc1OC)C(c1cc3cc4c(cc3[nH]c1=O)OCO4)N(C(=O)C(C)C)CC2 (centres unmarked),-4.79
14,COC(=O)N1C(=O)[C@](c2ccccc2)(C(C)C)N1C(=O)OC,12.2
15,O=[N+]([O-])c1ccc(N2CCN(Cc3ccc(Br)o3)CC2)cc1,-65.1
16,COc1ccc(C)cc1NC(=O)CCCN1C(=O)C(c2ccccc2)Oc2cccnc21 (centres unmarked),2.21
17,COCc1cc(=O)[nH]c(Sc2c(-c3ccccc3)c3ccc(Cl)cc3[nH]c2=O)n1,20.4
18,O=C(C1=C[C@@H](c2ccc(Br)cc2)C[C@@H](OCCCCO)O1)N1CCOCC1,-15.7
19,S=C1SCN(Cc2cccnc2)CN1Cc1cccnc1,-20.9
20,COc1ccc(CCNC(=O)c2ccc(CS(=O)Cc3ccc(Cl)cc3)o2)cc1OC (centres unmarked),-26.7
21,Cc1cc(NC(=O)c2c([N+](=O)[O-])cnn2C)no1,14.2
22,OC1CCN(Cc2cccc(Oc3ccccc3)c2)CC1,6.4
23,Cc1nc2ccccc2n1CCOc1ccc([N+](=O)[O-])cc1,-73.8

row,SMILES,"hERG current change (%, negative = inhibition) at 10uM [%]"
1,CN1CCN(S(=O)(=O)c2ccc(NC(=O)COc3ccccc3Cl)cc2)CC1,20.1
2,COC(=O)c1scc(C)c1NC(=O)Nc1ccccc1,3.91
3,CC(=O)Nc1cc(C(C)C)c(O)c(C(C)C)c1,-4.37
4,CC(=O)N/C(=C\c1ccc(C)o1)C(=O)NCc1ccccc1,21.8
5,Cc1ccc(C)c2[nH]c(=O)c(CN(Cc3ccco3)C(=O)Nc3ccccc3)cc12,1.89
6,Br.COc1ccc(-c2nc3n(c2C)CCC3)cc1,-6.52
7,COc1ccc(NC(=O)c2ccccc2NC(=O)C2CC=CCC2C(=O)O)cc1 (centres unmarked),15.6
8,COc1ccc(C(CNC(=O)c2cc3c(s2)CCC(C)C3)N2CCOCC2)cc1 (centres unmarked),-54
9,COc1ccccc1-c1nnc(SCc2nc3ccccc3s2)n1C,-17
10,O=C(c1ccccc1)C(Nc1ccccn1)c1ccccc1 (centres unmarked),1.36
11,COc1ccc(C(=O)N2CCN(c3ccc([N+](=O)[O-])c(-n4nc(C)cc4C)c3)CC2)cc1,-78.2
12,COc1cccc(-n2c(SCC(=O)NCc3cccs3)nc3ccccc3c2=O)c1,-2.74
13,C=CCn1c(SCC(=O)c2ccc(NS(=O)(=O)c3ccccc3)cc2)nnc1-c1cccs1,-19.5
14,COc1ccccc1/C=C/CN1CCCCC1,-2.31
15,Cl.c1coc(CNc2nc(N3CCCCC3)nc3ccccc23)c1,-77.5
16,CC(C)n1nc(C(=O)NNC(=O)c2ccc(OC(F)F)cc2)c2ccccc2c1=O,-76.3
17,c1ccc(Cn2cc(CN3CCCO3)c(-c3ccc4c(c3)OCO4)n2)cc1,15.9
18,C=CCSc1nc2c(c(-c3ccsc3)c1C#N)CN(C)CC2,-65.2
19,CCCCCN(C(=O)CCC(=O)OCc1ccc(C(C)(C)C)cc1)c1c(N)n(CCCC)c(=O)[nH]c1=O,-8.09
20,NS(=O)(=O)c1ccc(NC(=O)CN2CCN(S(=O)(=O)/C=C/c3ccccc3)CC2)cc1,-9.04
